The text below walks through data of PubChem BioAssay (NCATS).

For test [1], the target named is Aldehyde dehydrogenase, mitochondrial (Homo sapiens) (UniProt P05091). In words: qHTS for Inhibitors of the Aldehyde Dehydrogenase Family (ALDH2) Confirmatory screens (AID 2061303; active means well fitted inhibition curve with a large enough effect; title and protocol of this record describe different tests; further: nearly all actives have a fitted effect of over 45% in size; further: potency means the concentration at half of the fitted maximal effect; on activity change, negative = inhibition: on the % scale 0 is the no-effect control and ±100 the full control effect). (In general: qHTS replaces the single test concentration by a dilution series.)
Test [2] can be described thus: qHTS for Inhibitors of the Aldehyde Dehydrogenase Family (ALDH1A2, ALDH1A3, ALDH2, ALDH3A1) (AID 2061307). Further: nearly all actives have a fitted effect of over 50% in size. On Potency: test system not described further here; potency means the concentration at half of the fitted maximal effect. On activity change, negative = inhibition: on the % scale 0 is the no-effect control and ±100 the full control effect.
In test [3] the target is Aldehyde dehydrogenase, mitochondrial (Homo sapiens) (UniProt P05091). The experiment in a line: qHTS for Inhibitors of the Aldehyde Dehydrogenase Family (ALDH2) Primary screen (AID 2061308). Further: nearly all actives have a fitted effect of over 55% in size. Further: potency means the concentration at half of the fitted maximal effect.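 On activity change, negative = inhibition: plate controls were vehicle for no effect and reference inhibitor for full effect.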
In test [4] the target is Retinaldehyde dehydrogenase 3 (Homo sapiens) (UniProt P47895). The experiment in a line: qHTS for Inhibitors of the Aldehyde Dehydrogenase Family (ALDH1A3) Confirmatory screens (AID 2061311). Further: nearly all actives have a fitted effect of over 60% in size. Further: potency means the concentration at half of the fitted maximal effect. On activity change, negative = inhibition: on the % scale 0 is the no-effect control and ±100 the full control effect.
The target of test [5] is Retinal dehydrogenase 2 (Homo sapiens) (UniProt O94788). The experiment in a line: qHTS for Inhibitors of the Aldehyde Dehydrogenase Family (ALDH1A2) Confirmation screens (AID 2061314). Further: nearly all actives have a fitted effect of over 65% in size. Further: potency means the concentration at half of the fitted maximal effect.
The target in test [6] is Aldehyde dehydrogenase 1A1 (Homo sapiens) (UniProt P00352). The experiment in a line: qHTS for Inhibitors of the Aldehyde Dehydrogenase Family (ALDH1A1) Confirmatory screens (AID 2061316). Further: nearly all actives have a fitted effect of over 65% in size. Further: potency means the concentration at half of the fitted maximal effect. On activity change, negative = inhibition: on the % scale 0 is the no-effect control and ±100 the full control effect.
Test [7] addresses Retinaldehyde dehydrogenase 3 (Homo sapiens) (UniProt P47895). In words: qHTS for Inhibitors of the Aldehyde Dehydrogenase Family (ALDH1A3) Primary screen (AID 2061315).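 Further: plate controls were DMSO vehicle for no effect and reference inhibitor for full effect.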
Test [8] in a line: BET inhibitor-based combinations targeting novel dependencies in MECOM-rearranged (r) AML: OCI-AML3 cell line (AID 2202232). Further: nearly all actives have a fitted effect of over 35% in size. Further: potency means the concentration at half of the fitted maximal effect. The note with it: Potency: OCI-AML3 viability. The method in brief: (§1)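 Luminescent ATP readout (CellTiter-Glo) after 48 hr drug exposure gives viability. Curves span 11 concentrations and are normalized to DMSO and empty wells. Activity is reported as area under the curve and its Z-transform within each cell line.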

Test [9] can be described thus: BET inhibitor-based combinations targeting novel dependencies in MECOM-rearranged (r) AML: MV-4-11 cell line (AID 2202233).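 Further: plate controls were DMSO for no effect and blank wells for full effect; nearly all actives have a fitted effect of over 45% in size.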 An outline of the steps: (§2)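 Luminescent ATP readout (CellTiter-Glo, 15 min at room temperature) after 48 hr drug exposure gave viability. Dose-response curves, normalized to DMSO and empty-well controls, were summarized as area under the curve and its mean-centred Z-score.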

A short description of test [10]: BET inhibitor-based combinations targeting novel dependencies in MECOM-rearranged (r) AML: UCSD-AML1 cell line (AID 2202235). Further: nearly all actives have a fitted effect of over 40% in size. Further: potency means the concentration at half of the fitted maximal effect. The method in brief:
as §2

The target of test [11] is Aldehyde dehydrogenase, mitochondrial (Homo sapiens) (UniProt P05091). In words: qHTS for Inhibitors of the Aldehyde Dehydrogenase Family (ALDH2) Validation screens (AID 2061302; active means well fitted inhibition curve with a large enough effect; title and protocol of this record describe different tests;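 further: plate controls were DMSO vehicle for no effect and maximal DPI positive control response for full effect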).
Test [12] can be described thus: BET inhibitor-based combinations targeting novel dependencies in MECOM-rearranged (r) AML: SET-2 cell line (AID 2202231). Further: nearly all actives have a fitted effect of over 35% in size. Further: potency means the concentration at half of the fitted maximal effect.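 On viability: plate controls were DMSO treated cells for no effect and wells without cells for full effect.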 The settings on record: SET-2 AML cells viability, CellTiter-Glo luminescence, 48 h; viability: stronger effect = lower value, concentration not given here. The method in brief: as §1
(In ATP-based viability assays light output follows the ATP content of the culture.)

Test [13] in a line: BET inhibitor-based combinations targeting novel dependencies in MECOM-rearranged (r) AML: HNT-34 cell line (AID 2202234). Further: nearly all actives have a fitted effect of over 35% in size. Further: potency means the concentration at half of the fitted maximal effect. An outline of the steps: as §2
Test [14] can be described thus: BET inhibitor-based combinations targeting novel dependencies in MECOM-rearranged (r) AML: AML-194 cell line (AID 2202237; further: nearly all actives have a fitted effect of over 40% in size; further: potency means the concentration at half of the fitted maximal effect). An outline of the steps: as §1
The target of test [15] is Retinaldehyde dehydrogenase 3 (Homo sapiens) (UniProt P47895). In words: qHTS for Inhibitors of the Aldehyde Dehydrogenase Family (ALDH1A3) Validation screen (AID 2061312). Further: on the % scale 0 is the no-effect control and ±100 the full control effect; nearly all actives have a fitted effect of over 45% in size.
Test [16] in a line: BET inhibitor-based combinations targeting novel dependencies in MECOM-rearranged (r) AML: AML-191 cell line (AID 2202236;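 further: plate controls were vehicle wells for no effect and wells without cells for full effect; nearly all actives have a fitted effect of over 35% in size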). The method in brief:
as §1

Records with an inconclusive call do not appear. Unmarked numbers belong to inactive results. Active and inactive are the calls of the source. Unless noted, the call rests on the fitted dose curve; in most records, active means well fitted curve in the direction sought with a large enough effect; inconclusive means small, poorly fitted or top-dose-only effect, or another doubt; inactive means no such curve, though single readings can be large; an effect the other way counts as inactive or inconclusive.

Turning to `N#Cc1c(-c2ccc([N+](=O)[O-])o2)no[n+]1[O-]`, the Potency in test [1] is 2.82 µM (active); in [2], 10.1 µM (active); in test [3], 3.16 µM (active); in test [4] it was 7.94 µM (active); in test [5], 15.8 µM (active); in [6] it was 2.25 µM (active).
For the molecule `Oc1ccc(C2=CCNCC2)cc1O`, in [2], the Potency result was “inactive”.
Turning to `N#Cc1c(-c2cccc(-c3no[n+]([O-])c3C#N)c2)no[n+]1[O-]`, the Potency in test [1] was 1.27 µM (active); in [3], 0.282 µM (active); in test [5], 1.27 µM (active); in [6] it was 12.7 µM (active). The Potency result in test [7] is “inactive”.
Consider `COC1=C[C@@H]2[C@@H]3Cc4ccc(OC)c(O)c4[C@]2(CCN3C)CC1=O`, for which the Potency result in [2], in [3], in test [4], in [7], in test [6] and in test [8] was “inactive” throughout. The Potency entry in test [9] and in test [10] was “inactive” in each case. In test [5], the Potency is 7.12 µM (active).
As for `CCc1nn2c(=O)cc(C3=CCNCC3)nc2s1`, the Potency entry in [2] is “inactive”.
Turning to `O=C(CNC12CC3CC(CC(C3)C1)C2)c1ccc(Cl)cc1`, in [2], the Potency entry is “inactive”.
`CC(=O)c1ccc(N=[N+]=[N-])cc1`: the Potency in [2] was 8.96 µM (active).
As to `C[C@@H]1Cc2c(Cl)cc(C(=O)N[C@@H](Cc3ccccc3)C(=O)O)c(O)c2C(=O)O1`, the Potency result in [1], in test [2], in test [3], in test [5] and in test [7] was “inactive” throughout.
Regarding `COc1cc(O)c2c(c1)CCC[C@@H](O)[C@H](O)C(=O)/C=C\C[C@H](C)OC2=O`, the Potency result in test [1], in [3], in test [4], in test [5] and in [7] was “inactive” each time.
Consider `Cc1cccc(C)c1OP(=O)(OCc1c(-c2ccccc2)no[n+]1[O-])Oc1c(C)cccc1C`, for which the Potency is 1.12 µM (active) in test [1], 5.04 µM (active) in [2], 12.7 µM (active) in test [4] and 12.7 µM (active) in test [5]. Besides, the Potency entry in test [7] was “inactive”.
In the case of `CC1=C(C)C(=O)C(CC[C@](C)(O)CCC[C@H](C)CCC[C@H](C)CCCC(C)C)=C(C)C1=O`, the Potency entry in [2], in test [3] and in test [6] was “inactive” in each case. Further, the Potency is 10.1 µM (active) in [4] and 4.49 µM (active) in test [5].
For `CCOc1ccc(CCNC(=O)c2cc3cccnc3n2Cc2cccc(C)n2)cc1OCC`, the Potency entry in test [1], in test [3] and in [7] was “inactive” each time. Further, in test [4], the activity change, negative = inhibition is -11.9% [at 0.022 µM].
Turning to `Cc1cc(C)c(OP(=O)(OCc2c(-c3ccccc3)no[n+]2[O-])Oc2c(C)cc(C)cc2C)c(C)c1`, the Potency is 12.6 µM (active) in test [2] and 2.01 µM (active) in [6]. Further, the Potency entry in test [7] is “inactive”.
As to `N#Cc1c(-c2cc(F)cc(-c3no[n+]([O-])c3C#N)c2)no[n+]1[O-]`, the Potency in [1] was 0.357 µM (active); in test [5], 1.59 µM (active); in test [6], 11.3 µM (active).
`COc1ccc(-c2nc(CS(=O)CC(=O)N3CCC4(CC3)OCCO4)c(C)o2)cc1` (stereo not drawn): the Potency result in test [2] is “inactive”.
As for `C=C(C)[C@H]1Cc2c(ccc3c2O[C@@H]2COc4cc(OC)c(OC)cc4[C@@H]2C3=O)O1`, the Potency result in [11] was “inactive”. Further, the Potency was 1.18 µM (active) in test [12]; 0.332 µM (active) in test [8]; 0.833 µM (active) in test [13]; 0.934 µM (active) in test [10]; 0.934 µM (active) in test [14].
With `CCCn1c(C)c(C(=O)c2ccc3ccccc3c2)c2ccccc21`, the Potency entry in test [2], in test [4], in [5] and in test [6] was “inactive” throughout.
Regarding `CO[C@@H]1C[C@H](O[C@H]2CC[C@]3(C)C4CC[C@]5(C)[C@@H](C6=CC(=O)OC6)[C@@H](OC(C)=O)C[C@]5(O)C4CC[C@@H]3C2)OC(C)[C@H]1O` (stereo partly drawn), the Potency entry in [2] was “inactive”.
In general, viability refers to a read-out of living cells in per cent, often relative to untreated cells. Regarding `O=P1(N(CCCl)CCCl)NCCCO1` (stereo not drawn), the Potency result in test [11], in test [8], in test [9], in [13] and in test [10] was “inactive” each time. Further, the viability in test [12] was 114%.
Take `CCC(C)C1NC(=O)C(C(C)=O)=C1O` (stereo not drawn): the Potency result in test [1], in test [2], in test [3] and in test [7] was “inactive” throughout.
As for `CC(=O)c1cccc(N=[N+]=[N-])c1`, the Potency entry in test [2] was “inactive”.
On the same count and under the same terms, to `N[C@@]1(c2ccccc2Cl)CCC=CC1=O` belongs “inactive”.
For the molecule `CN(Cc1ccccc1)C[C@H]1CN2CC[C@H]1C[C@@H]2CNC(=O)c1ccc(C(F)(F)F)cc1`, in [1], the Potency entry was “inactive”.
For `CN1CCN(c2cnc3c(O)ccc(C(=O)O)c3c2)CC1`, the Potency entry in [1], in [2], in test [3] and in test [7] was “inactive” each time. Also, the Potency in [4] is 12.7 µM (active).
`CCC1(c2ccc(N)cc2)CCC(=O)NC1=O` (stereo not drawn): the Potency entry in test [11], in test [15], in test [13], in test [10] and in test [16] was “inactive” throughout.
As to `CCOc1ccc(CCNC(=O)c2cc3cnccc3n2Cc2cccc(C)n2)cc1OCC`, the Potency entry in test [1], in test [3], in test [7] and in [6] was “inactive” throughout.
Take `NN=C(N)N`: the Potency entry in test [11], in test [15], in [8], in test [13], in test [10] and in test [14] was “inactive” throughout. Further, the viability in test [12] is 108%.
Take `CCCCCn1c(C)c(C(=O)c2ccc(OC)c3ccccc23)c2ccccc21`: the Potency entry in test [2] is “inactive”.
Consider `O=c1[nH]c(CN2CCNCC2)nc2ccccc12`, for which the Potency result in [2] was “inactive”.
On to `N#Cc1nc(-c2cccc3ccccc23)oc1NCc1ccccc1`, for which the Potency in test [2] was 2.52 µM (active); in test [6] it was 7.12 µM (active). The Potency result in test [7] was “inactive”.
As to `CCOc1ccc(CCNC(=O)c2cc3ccncc3n2Cc2cccc(C)n2)cc1OCC`, the Potency entry in test [2], in [3], in test [7] and in test [6] was “inactive” each time.
As for `O=[N+]([O-])/C=C/c1ccc2c(c1)OCO2`, the Potency in test [2] was 5.01 µM (active); in test [4], 15.8 µM (active); in test [5] it was 35.5 µM (active); in [6] it was 3.57 µM (active). In addition, the Potency result in test [15] was “inactive”.
For `CCOc1ccc(CCNC(=O)c2cc3cnccc3n2Cc2cccc(C)c2)cc1OCC`, the Potency entry in test [3] and in [7] was “inactive” in each case.
On to `Cn1cc(Cl)c(C2N=C(Nc3nc4ccccc4o3)NC3=C2C(=O)CCC3)n1` (stereo not drawn), for which the Potency result in test [3] and in test [7] was “inactive” throughout.
